Source: PubChem (National Center for Advancing Translational Sciences (NCATS))
SW480 rereplic: induces DNA re-replication in SW480 colon adenocarcinoma cells; SW480 DNA re-replication, Hoechst DNA content imaging, 48 h; Potency, µM (top dose mostly 46.1 µM), most hits filed as activators; AID 624297; hit rate 1.8% among 340,000; further: nearly all actives have a fitted effect of over 55% in size
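250 cells/well; 23 nL cpd via pin tool; 48 hr, 37 C, 5% CO2; Hoechst 40 min; imager read of total nuclear intensity, ex 405/em 500-530 nm.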
Chronic BCR inh: inhibitors of chronic active B-cell receptor signaling; ABC-DLBCL IkBa-CBG/CBR reporter, luminescence ratio, 4 h; Potency, µM (series often up to 46.1 µM), hits mostly inhibitors; hit rate 0.05% among 340,000; AID 493014; active means well fitted inhibition curve with a large enough effect in the signal ratio, with a control signal flat, not every such curve was filed as active; inconclusive means small, poorly fitted or top-dose-only effect, or effect the other way, or a change in a side signal; the % refers to the signal ratio
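Cell line TMD8 (human ABC DLBCL), stably expressing tet-inducible CBG68-IkBa fusion and CBR; IMDM/0.5% FBS; cpd up to 46 uM; dox induction, 4 h, 37C/5% CO2; dual luminescence; green/red ratio; MG132 control.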
IL-1B inflam inh: inflammasome signaling inhibition, IL-1 beta readout; hit rate 4.7% among 360,000; THP-1 LPS/ATP IL-1B secretion, AlphaLISA, 16 h; hits give low values; activity change, % at 57.5 µM; in the data active means activity change below about -50%; inconclusive means mostly about -30% to -49%
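THP-1 cells pretreated 1 hr with compounds (up to 57.5 uM final), then stimulated with LPS (250 ng/mL final) plus ATP (1.25 mM final); secreted IL-1B measured by AlphaLISA after 16 hr, decreased signal indicating inhibition.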
DT40 TDP1 no CPT: qHTS for Inhibitors of human tyrosyl-DNA phosphodiesterase 1 (TDP1): qHTS in cells in absence of CPT; DT40 Tdp1-/- hTDP1 cells, no CPT, ATP luminescence, 48 h; Potency, µM (series often up to 46.2 µM), actives largely listed as inhibitors; hit rate 15% among 420,000; further: nearly all actives have a fitted effect of over 55% in size
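Compound effects on proliferation are scored in DT40 Tdp1-/-;hTDP1 cells in the absence of CPT. ATP levels (CellTiter-Glo luminescence) are recorded after a ≥48 hr, 37 °C incubation.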
MCF10A rereplic: inducers of DNA re-replication in MCF 10A breast cells; MCF 10A DNA re-replication, Hoechst nuclear intensity, 48 h; Potency, µM (highest dose often 46.1 µM), usual class: activators; hit rate 2.9% among 350,000; further: nearly all actives have a fitted effect of over 50% in size
DT40 TDP1 CPT: DT40-hTDP1 cell growth loss with CPT. Potency, µM (highest dose often 46.2 µM), most hits filed as inhibitors. hit rate 12% among 420,000. AID 686979. chicken DT40 Tdp1-/-;hTDP1 cells + 20 nM CPT, ATP luminescence, 48 h; further: nearly all actives have a fitted effect of over 55% in size
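Chicken DT40 Tdp1-/- cells complemented with human TDP1, 400 cells/well, exposed to compounds plus 20 nM camptothecin for at least 48 h at 37 C; viability read as ATP content by CellTiter-Glo luminescence.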
Hits are given with their value; [ ] = dose if it differs, or a comment. In the library only some 19% were active in any assay of this set; here they are far more common. Unless noted, the call rests on the fitted dose curve; in most records, active means well fitted curve in the direction sought with a large enough effect; inconclusive means small, poorly fitted or top-dose-only effect, or another doubt; inactive means no such curve, though single readings can be large; an effect the other way counts as inactive or inconclusive.

CC(C)C[C@@H](CN1CCCC1CN1C(=S)NC[C@@H]1Cc1ccccc1)N1C[C@H](Cc2ccc(O)cc2)N(CC2CCCCC2)C1=S (some centres not stated) was read as IL-1B inflam inh inactive, DT40 TDP1 no CPT 18µM and DT40 TDP1 CPT inconclusive.
For Cc1cc(NC(=O)c2cc(-c3ccco3)on2)nn1Cc1ccc(Cl)cc1 the results were SW480 rereplic inactive, Chronic BCR inh inactive, IL-1B inflam inh inactive, DT40 TDP1 no CPT 26µM, MCF10A rereplic inactive and DT40 TDP1 CPT 21µM.
`Cc1csc2nc(COC(=O)c3ccc(F)cc3)cc(=O)n12` gave DT40 TDP1 no CPT 16µM and DT40 TDP1 CPT inconclusive.
For COC(=O)c1ccc(OCC(=O)NC2CCCCCCC2)cc1 the results were SW480 rereplic inactive, Chronic BCR inh inactive, IL-1B inflam inh inactive, DT40 TDP1 no CPT 16µM, MCF10A rereplic inactive and DT40 TDP1 CPT inconclusive.
For OCC[C@H]1C[C@@H](O)[C@H](O)[C@]2(Cc3ccccc3CCO2)O1 the results were SW480 rereplic inactive, Chronic BCR inh inactive, IL-1B inflam inh inactive, DT40 TDP1 no CPT inactive, MCF10A rereplic inactive and DT40 TDP1 CPT inactive.
`COc1cc(NC(=O)c2ccccc2)c(OC)cc1NC(=O)CN1C(=O)N(C)C2(CCCCC2)C1=O` gave SW480 rereplic inactive, Chronic BCR inh inactive, IL-1B inflam inh inactive, DT40 TDP1 no CPT inactive, MCF10A rereplic inactive and DT40 TDP1 CPT inconclusive.
For CCOc1c(Cl)cnn(-c2ccc(C)cc2)c1=O the results were SW480 rereplic inactive, Chronic BCR inh inactive, IL-1B inflam inh inactive, DT40 TDP1 no CPT inconclusive, MCF10A rereplic inactive and DT40 TDP1 CPT inactive.
Cc1ccc2nc(-c3cccnc3)c(NC3CCCCC3)n2c1 was read as SW480 rereplic inactive, Chronic BCR inh inconclusive, IL-1B inflam inh inactive, DT40 TDP1 no CPT inconclusive, MCF10A rereplic inactive and DT40 TDP1 CPT inconclusive.
`O=C(NC(=S)Nc1cccc(Cl)c1)c1cncc(Br)c1` gave SW480 rereplic inconclusive, IL-1B inflam inh inactive, DT40 TDP1 no CPT inconclusive, MCF10A rereplic inactive and DT40 TDP1 CPT inconclusive.
O=C(Oc1cccc2ccccc12)c1cc(Cl)nc2ccccc12 was read as SW480 rereplic inactive, Chronic BCR inh inactive, IL-1B inflam inh inactive, DT40 TDP1 no CPT inconclusive, MCF10A rereplic inactive and DT40 TDP1 CPT inactive.
CC(C)CC(COCc1ccc(Cl)cc1)N1CCN(C(=O)c2cccc(C(F)(F)F)c2)CCC1=O (configuration not stated) was read as SW480 rereplic inactive, Chronic BCR inh inactive, IL-1B inflam inh inactive, DT40 TDP1 no CPT 20.6µM, MCF10A rereplic inactive and DT40 TDP1 CPT 16.4µM.
CCN(C(=O)CN1CCCC(C)C1)c1c(N)n(Cc2ccccc2)c(=O)[nH]c1=O (configuration not stated) was read as SW480 rereplic inactive, Chronic BCR inh inactive, IL-1B inflam inh inactive, DT40 TDP1 no CPT inactive, MCF10A rereplic inactive and DT40 TDP1 CPT inactive.
`CC(C)N(C(=S)NCc1ccccc1)c1ccccc1` gave SW480 rereplic inactive, Chronic BCR inh inactive, IL-1B inflam inh -50, DT40 TDP1 no CPT inactive, MCF10A rereplic inconclusive and DT40 TDP1 CPT inactive.
`Cc1ccc(-n2nnnc2CNC(=O)c2ccccc2)cc1C` gave DT40 TDP1 no CPT inactive and DT40 TDP1 CPT inactive.
Cc1ccc(C)c(-c2nc3ccc(N)cc3[nH]2)c1 was read as SW480 rereplic inconclusive, Chronic BCR inh inconclusive, IL-1B inflam inh inactive, DT40 TDP1 no CPT 14.6µM, MCF10A rereplic inconclusive and DT40 TDP1 CPT 23.1µM.
Cc1cc2cc(CCNC(=O)c3cccc([N+](=O)[O-])c3)c(=O)[nH]c2cc1C was read as SW480 rereplic inactive, Chronic BCR inh inactive, IL-1B inflam inh inconclusive, DT40 TDP1 no CPT 16µM, MCF10A rereplic inconclusive and DT40 TDP1 CPT inconclusive.
`Cc1ccc(S(=O)(=O)N2CCN(C(=O)CSc3ccc(Cl)cc3)CC2)cc1` gave SW480 rereplic inactive, Chronic BCR inh inactive, IL-1B inflam inh -60.7, DT40 TDP1 no CPT inconclusive, MCF10A rereplic inconclusive and DT40 TDP1 CPT inactive.
COc1ccc(C2/C(=C(/O)c3ccc(F)cc3)C(=O)C(=O)N2c2ccccn2)cc1OC (configuration not stated) was read as SW480 rereplic inconclusive, Chronic BCR inh inactive, IL-1B inflam inh inactive, DT40 TDP1 no CPT 23µM, MCF10A rereplic inactive and DT40 TDP1 CPT inconclusive.
`Cn1cc(C(=O)C(=O)N2CCc3ccccc32)c2ccccc21` gave SW480 rereplic inactive, Chronic BCR inh inactive, IL-1B inflam inh inactive, DT40 TDP1 no CPT inactive, MCF10A rereplic inactive and DT40 TDP1 CPT inactive.
Screening CCN1C(C(=O)c2ccccc2)=C(OC(=O)COc2ccc(C)cc2)c2ccccc2S1(=O)=O returned DT40 TDP1 no CPT 16.4µM and DT40 TDP1 CPT inconclusive.
For CCCN1C(C(=O)c2ccccc2)=C(OC(=O)COc2ccccc2)c2ccccc2S1(=O)=O the results were DT40 TDP1 no CPT 4.11µM and DT40 TDP1 CPT 4.11µM.
`Cn1c(=O)n(C)c2cc([N+](=O)[O-])c(N3CCN(S(C)(=O)=O)CC3)cc21` gave SW480 rereplic inactive, Chronic BCR inh inconclusive, IL-1B inflam inh inactive, DT40 TDP1 no CPT inactive, MCF10A rereplic inactive and DT40 TDP1 CPT inactive.
`COC(=O)c1c(NC(=O)CSc2ccccc2N)sc(C)c1C` gave SW480 rereplic inactive, Chronic BCR inh inconclusive, IL-1B inflam inh -62, DT40 TDP1 no CPT inconclusive, MCF10A rereplic inactive and DT40 TDP1 CPT inconclusive.
Cc1ccc(NC(=O)c2cn3c4c(ccc(Cl)c4c2=O)OC(C)C3)c(C)c1 (configuration not stated) was read as DT40 TDP1 no CPT inactive and DT40 TDP1 CPT inactive.
Screening Cn1c(=O)c2c(nc(NCCNC(=O)c3ccco3)n2Cc2ccc(F)cc2)n(C)c1=O returned SW480 rereplic inactive, Chronic BCR inh inactive, IL-1B inflam inh inactive, DT40 TDP1 no CPT inconclusive, MCF10A rereplic inactive and DT40 TDP1 CPT inactive.
For COC(=O)[C@@]1(Cc2ccc(F)cc2)[C@H]2c3cc(C(=O)N(C)C)n(CC4CC4)c3C[C@H]2CN1C(=O)c1ccccc1 the results were IL-1B inflam inh inactive, DT40 TDP1 no CPT 18µM and DT40 TDP1 CPT inconclusive.
